The values that follow come from PubChem BioAssay (NCATS).

Inconclusive results are not listed. The source made the active and inactive calls. Calls follow the shape of the dose curve; as a rule, active = well fitted cell-killing curve with a large enough effect; inconclusive = small, poorly fitted or top-dose-only effect, or effect the other way; inactive = no such curve, though single readings can be large or run the other way.
Potency is read from the fitted curve at half-maximal effect.

This assay in a line: Quantitative High-Throughput drug screen in 47 multiple myeloma cell lines against the NCATS MIPE library collection: XG6_PLB cell viability assay (AID 1919865). Also: nearly all actives have a fitted effect of over 40% in size. The conditions noted are these: XG6 myeloma viability, CellTiter-Glo ATP luminescence, 48 h; series mostly up to 45.8 µM. The text has this: PI: Beverly A. Mock Ph.D.
Laboratory of Cancer Biology and Genetics,
Center for Cancer Research, National Cancer Institute,
National Institute of Health, Bethesda, Maryland
Drug resistance and disease progression are common in multiple myeloma (MM) patients, underscoring the need for new therapeutic combinations. […] We hypothesized that effective combinations would reduce MYC expression and enhance p16 activity. […] These preclinical data identify potentially useful drug combinations for evaluation in drug-resistant MM and reveal potential mechanisms of combined drug sensitivity.
Described herein is the primary MIPE qHTS used to cherrypick compounds. Validated compounds were then further tested for potential synergistic activiy.
[1] Peat TJ, Gaikwad SM, Dubois W, Gyabaah-Kessie N, Zhang S, Gorjifard S, Phyo Z, Andres M, Hughitt VK, Simpson RM, Miller MA, Girvin AT, Taylor A, Williams D, D'Antonio N, Zhang Y, Rajagopalan A, Flietner E, Wilson K, Zhang X, Shinn P, Klumpp-Thomas C, McKnight C, Itkin Z, Chen L, Kazandijian D, Zhang J, Michalowski AM, Simmons JK, Keats J, Thomas CJ, Mock BA. Drug combinations identified by high-throughput screening promote cell cycle transition and upregulate Smad pathways in myeloma. Cancer Lett. 2023 Aug 1;568:216284. doi: 10.1016/j.canlet.2023.216284. Epub 2023 Jun 24. PMID: 37356470; PMCID: PMC10408729.
SEQUENCE No. (e.g., 1, 2, 3, etc.); […] (e.g., Cells, Incubation, Reagent, etc.); VALUE and DESCRIPTION.
1; Cells; 5 uL; white, solid bottom 1536-well Greiner assay plate.
2; Compounds; 23 nL; Kalypsis pin tool (Wako USA) equipped with a 1536-well pin head to transfer to the assay plates.
3; Incubation; 48 hours; 37C incubation.
4; Reagent;5uL; CellTiter Glo (Promega).
5; Detector; 425V; Luminescence; Viewlux PerkinElmer.
NOTES (numbers refer to Sequence numbers above)
1. The cell-based screening methods employed in this study were like those previously published. Briefly, the corresponding myeloma cell lines were screened in 1,536-well plates with 500 cells, 5-uL per well for inhibition of cell viability (assessed by measuring ATP levels with CellTiterGlo).
2. NCATS MIPE 4.0 library of approved and investigational drugs were added using the Kalypsis pin tool. Wells treated with DMSO only for 100% viability and media only for 0% viability were used as controls.
3. The assay plates were covered and incubated for 48 hours in a 37C, 5% CO2 incubator with controlled humidity.
4. After 48 hours, CellTilter-GloTM luminescent substrate mix (Promega) reagent was added to the assay plate and plates we incubated for 5 min at room temperature.
5. Signal was measured as median relative luminescence units on a ViewLux (PerkinElmer) multiplate reader.
[1] Heske CM, Davis MI, Baumgart JT, Wilson K, Gormally MV, Chen L, Zhang X, Ceribelli M, Duveau DY, Guha R, Ferrer M, Arnaldez FI, Ji J, Tran HL, Zhang Y, Mendoza A, Helman LJ, Thomas CJ. Matrix Screen Identifies Synergistic Combination of PARP Inhibitors and Nicotinamide Phosphoribosyltransferase (NAMPT) Inhibitors in Ewing Sarcoma. Clin Cancer Res. 2017 Dec 1;23(23):7301-7311. doi: 10.1158/1078-0432.CCR-17-1121. Epub 2017 Sep 12. PMID: 28899971; PMCID: PMC6636827.
In general terms: In ATP-based viability assays light output follows the ATP content of the culture.
As for `CC(C)(O)Cn1c(NC(=O)c2ccc(-c3cn[nH]c3)s2)nc2cc(CN3CCOCC3)ccc21`, the Potency was 1870 nM (active).

As to `COc1cc2c(cc1OC)[C@@H]1C(=O)c3ccc4c(c3O[C@@H]1CO2)C=CC(C)(C)O4`, the Potency is 105 nM (active).

Take `C[C@]12C=CC(=O)N[C@@H]1CC[C@H]1[C@H]3CC[C@@H](C(=O)Nc4cc(C(F)(F)F)ccc4C(F)(F)F)[C@@]3(C)CC[C@@H]12`: the Potency is 16600 nM (active).

For the molecule `C=CC1=C(C(=O)O)N2C(=O)[C@@H](NC(=O)C(=NO)c3csc(N)n3)[C@H]2SC1`, the Potency entry is “inactive”.

For `c1coc(CNc2ncnc3nc[nH]c23)c1`, the Potency result was “inactive”.

With `CC[C@H]1OC(=O)[C@H](C)[C@@H](O[C@H]2C[C@@](C)(OC)[C@@H](O)[C@H](C)O2)[C@H](C)[C@@H](O[C@@H]2O[C@H](C)C[C@H](N(C)C)[C@@H]2O)[C@](C)(OC)C[C@@H](C)C(=O)[C@H](C)[C@@H](O)[C@]1(C)O`, the Potency result was “inactive”.

As for `O=[N+]([O-])c1cn2c(n1)OC[C@@H](OCc1ccc(OC(F)(F)F)cc1)C2`, the Potency entry is “inactive”.

Turning to `Cc1noc(-c2ccc(CSCCC(=O)O)cc2)c1NC(=O)OC(C)c1ccccc1Cl` (stereo not given), the Potency entry was “inactive”.

For the molecule `COc1cc2c(Nc3ccc(Cl)c(Cl)c3F)ncnc2cc1OCC1C[C@@H]2CN(C)C[C@H]2C1`, the Potency was 1050 nM (active).

Consider `Cn1cc(C2=C(c3c4n(c5ccccc35)CCC(CN)C4)C(=O)NC2=O)c2ccccc21` (stereo not given), for which the Potency is 7430 nM (active).

Take `O=C(CN1C(=O)C2(CCCC2)NC[C@H]1c1cc(F)cc(F)c1)Nc1ccc2c(c1)C[C@@]1(C2)C(=O)Nc2ncccc21`: the Potency result is “inactive”.

As for `C=CC(=O)Nc1cc(NC(=O)c2ccc(C)c(NC(=O)c3ccno3)c2)cc(C(F)(F)F)c1`, the Potency is 16600 nM (active).

Regarding `CNC(=O)c1cccc(-c2ccc3c(N4CCOC[C@H]4C)nc(N4CCOC[C@H]4C)nc3n2)c1`, the Potency is 83.3 nM (active).

As to `CC(C)(C)[N+]([O-])=Cc1ccc(S(=O)(=O)O)cc1S(=O)(=O)O`, the Potency entry was “inactive”.

With `C#C[C@]1(O)CC[C@@H]2[C@@H]3CCc4cc(O)ccc4[C@H]3CC[C@@]21C`, the Potency is 4180 nM (active).

As for `CC(=O)O[C@]1(C(C)=O)CC[C@H]2[C@@H]3C=C(C)C4=CC(=O)CC[C@]4(C)[C@@H]3CC[C@@]21C`, the Potency is 4180 nM (active).

Consider `CC(=O)N1CCN(c2ccc(OCc3nn(C)c(C)c3-c3cccc4c(CCCOc5cccc6ccccc56)c(C(=O)O)n(Cc5cccnc5)c34)cc2)CC1`, for which the Potency was 105 nM (active).

Regarding `Nc1nc(=O)n([C@H]2CSC(CO)O2)cc1F` (stereo not given in full), the Potency entry was “inactive”.

As for `C=C1C(=CC=C2CCC[C@]3(C)[C@@H]([C@H](C)CCCC(C)(C)O)CC[C@@H]23)C[C@@H](O)C[C@@H]1O`, the Potency was 3720 nM (active).

In the case of `CN[C@H](CC(C)C)C(=O)N[C@H]1C(=O)N[C@@H](CC(N)=O)C(=O)N[C@@H]2C(=O)N[C@H]3C(=O)N[C@H](C(=O)N[C@H](C(=O)O)c4cc(O)cc(O)c4-c4cc3ccc4O)[C@H](O)c3ccc(c(Cl)c3)Oc3cc2cc(c3O[C@@H]2O[C@H](CO)[C@@H](O)[C@H](O)[C@@H]2O[C@H]2C[C@](C)(N)[C@H](O)[C@H](C)O2)Oc2ccc(cc2Cl)[C@H]1O`, the Potency is 18700 nM (active).

As to `Cc1ccc(O)c(C(CCN(C(C)C)C(C)C)c2ccccc2)c1` (stereo not given), the Potency entry is “inactive”.

Consider `CC(=O)[C@]1(O)Cc2c(O)c3c(c(O)c2[C@@H](O[C@H]2C[C@H](N)[C@@H](O)[C@H](C)O2)C1)C(=O)c1ccccc1C3=O`, for which the Potency was 235 nM (active).

Take `CC(=O)ON=C1C(c2c(O)[nH]c3cc(Br)ccc23)=Nc2ccccc21`: the Potency was 1320 nM (active).

`COc1cc2ncnc(Nc3cccc(Br)c3)c2cc1OC`: the Potency is 11.8 nM (active).

With `C[N+](C)([O-])CCNc1ccc(NCC[N+](C)(C)[O-])c2c1C(=O)c1c(O)ccc(O)c1C2=O`, the Potency was 13200 nM (active).

For `FC(F)c1nc2ccccc2n1-c1nc(N2CCOCC2)nc(N2CCOCC2)n1`, the Potency was 590 nM (active).

For `COc1cc(OC)cc(-c2ccc3ncc4ccc(=O)n(-c5ccc(N6CCNCC6)c(C(F)(F)F)c5)c4c3c2)c1`, the Potency is 833 nM (active).

Regarding `CCN(CC)Cc1ccc2cc(COC(=O)Nc3ccc(C(=O)NO)cc3)ccc2c1`, the Potency is 1660 nM (active).

Take `OCCNC1CCCc2c1[nH]c1ccc(-c3ccccc3)cc21` (stereo not given): the Potency is 26400 nM (active).

In the case of `CC(=O)OC[C@@H]1O[C@@H](n2ccc(=O)[nH]c2=O)[C@H](OC(C)=O)[C@H]1OC(C)=O`, the Potency entry was “inactive”.

In the case of `Oc1cc2c(cc1O)C1c3ccc(O)c(O)c3OCC1(O)C2` (stereo not given), the Potency entry is “inactive”.

As for `Cn1cc(C=CC(=O)c2cccc(F)c2)cc1C=CC(=O)NO`, the Potency was 2350 nM (active).

On to `CC(C)c1cnn2c(NCc3ccccc3)cc(NCCCCCCN)nc12`, for which the Potency is 332 nM (active).

In the case of `CCCNC(=O)[C@H]1O[C@H]1C(=O)N[C@H](C(=O)N1CCC[C@@H]1C(=O)OC)C(C)CC` (stereo not given in full), the Potency was 8330 nM (active).

For `COc1cc(CCc2cc(NC(=O)c3ccc(N4C[C@@H](C)N[C@@H](C)C4)cc3)n[nH]2)cc(OC)c1`, the Potency is 8330 nM (active).

For `CCc1nc(-c2cccc(C)c2)c(-c2ccnc(NC(=O)c3ccccc3)c2)s1`, the Potency was 20900 nM (active).

For `CCOC(=O)N1CCN([N+]([O-])=NOc2ccc([N+](=O)[O-])cc2[N+](=O)[O-])CC1`, the Potency is 2640 nM (active).

For `Nc1nc2c(c(=O)[nH]1)N(C=O)[C@H](CNc1ccc(C(=O)N[C@@H](CCC(=O)O)C(=O)O)cc1)CN2`, the Potency entry was “inactive”.

`CC[C@@]1([C@@H]2O[C@@H]([C@H]3O[C@@](O)(CO)[C@H](C)C[C@H]3C)C[C@H]2C)CC[C@H]([C@]2(C)CC[C@]3(C[C@H](O)[C@@H](C)[C@@H]([C@@H](C)[C@@H](OC)[C@H](C)C(=O)O)O3)O2)O1`: the Potency was 257 nM (active).

As for `COC(=O)[C@H](CCCN=C(N)N)NS(=O)(=O)c1ccc(C)cc1`, the Potency was 11800 nM (active).
